Source: the OligoGym collection

Target: ASCL1
Assay: pooled miR-30 sensor sort-seq; sequence = guide strand
Conditions: shRNA
Note: reference of the scale not given here.

Question: How did the sensor-assay potency score (higher = more potent) turn out when TTGCGCTCGCGCTCGTTGCGGC was run?
Answer: Its sensor-assay potency score (higher = more potent) is -0.896.

Question: With TACTCATCTTCTTGTTGGCCGC as the sequence, how does the sensor-assay potency score (higher = more potent) read?
Answer: Its sensor-assay potency score (higher = more potent) is -0.58.

Question: For TACATTAACAACATTTCTATAA, which sensor-assay potency score (higher = more potent) is on record?
Answer: Its sensor-assay potency score (higher = more potent) is -1.04.

Question: For AATACATTAACAACATTTCTAT, which sensor-assay potency score (higher = more potent) is on record?
Answer: The sensor-assay potency score (higher = more potent) was -0.252.

Question: For TTGGAGTGCAAAGATACTGTTC, which sensor-assay potency score (higher = more potent) is on record?
Answer: The sensor-assay potency score (higher = more potent) was 0.084.

Question: How did the sensor-assay potency score (higher = more potent) turn out when TTGGGCGCTGACTTGTGACCGC was run?
Answer: The sensor-assay potency score (higher = more potent) was -0.646.

Question: Which sensor-assay potency score (higher = more potent) does the source give for ATGGAGTTCAAGTCGTTGGAGT here?
Answer: Its sensor-assay potency score (higher = more potent) is -1.08.

Question: TTGAACAGTATTTAATAACATC was tested. Which sensor-assay potency score (higher = more potent) did it give?
Answer: Its sensor-assay potency score (higher = more potent) is -1.14.

Question: Which sensor-assay potency score (higher = more potent) does the source give for TAATACATTAACAACATTTCTA here?
Answer: The sensor-assay potency score (higher = more potent) was 0.433.

Question: TTGGTGCTGAAGTACAACTGGT was tested. Which sensor-assay potency score (higher = more potent) did it give?
Answer: Its sensor-assay potency score (higher = more potent) is -0.518.

Question: Which sensor-assay potency score (higher = more potent) does the source give for TAAGTTTGTAATAAAACAGTAA here?
Answer: The sensor-assay potency score (higher = more potent) was -0.00305.

Question: Which sensor-assay potency score (higher = more potent) does the source give for TTACTCATCTTCTTGTTGGCCG here?
Answer: Its sensor-assay potency score (higher = more potent) is 0.746.

Question: With TTTGAGTTTGGACAGTAGCTGC as the sequence, how does the sensor-assay potency score (higher = more potent) read?
Answer: The sensor-assay potency score (higher = more potent) was -0.582.

Question: TTCACTGTAAACCAATGTCTAC was tested. Which sensor-assay potency score (higher = more potent) did it give?
Answer: Its sensor-assay potency score (higher = more potent) is -1.2.

Question: AAGTCGTTGGAGTAGTTGGGGG was tested. Which sensor-assay potency score (higher = more potent) did it give?
Answer: Its sensor-assay potency score (higher = more potent) is -0.573.

Question: With TTGACCAACTTGACGCGGTTGC as the sequence, how does the sensor-assay potency score (higher = more potent) read?
Answer: The sensor-assay potency score (higher = more potent) was 0.134.

Target: ASF1A
Assay: as above
Conditions: shRNA

Question: How did the sensor-assay potency score (higher = more potent) turn out when TAAAACAGAGTCTAAAACTTGA was run?
Answer: Its sensor-assay potency score (higher = more potent) is -0.0289.

Question: For TCGAAGGTGATCTCGAACTGGA, which sensor-assay potency score (higher = more potent) is on record?
Answer: Its sensor-assay potency score (higher = more potent) is -0.487.

Question: Which sensor-assay potency score (higher = more potent) does the source give for TTGGATTACTGCTCTCTGCATC here?
Answer: Its sensor-assay potency score (higher = more potent) is -0.437.

Question: How did the sensor-assay potency score (higher = more potent) turn out when TTGAAGCTTAGAAAAGTCTGGT was run?
Answer: The sensor-assay potency score (higher = more potent) was -0.243.

Question: How did the sensor-assay potency score (higher = more potent) turn out when TCTAACATGACATTTAGTGAGT was run?
Answer: The sensor-assay potency score (higher = more potent) was 0.228.

Question: For TTTGAAGCTTAGAAAAGTCTGG, which sensor-assay potency score (higher = more potent) is on record?
Answer: Its sensor-assay potency score (higher = more potent) is 0.13.

Question: With TAACATGACATTTAGTGAGTTT as the sequence, how does the sensor-assay potency score (higher = more potent) read?
Answer: Its sensor-assay potency score (higher = more potent) is -0.448.

Question: TTAGATGCCAAAATATTCCTTT was tested. Which sensor-assay potency score (higher = more potent) did it give?
Answer: The sensor-assay potency score (higher = more potent) was 0.414.

Question: TAATAAATTCTTGTCCTCGATA was tested. Which sensor-assay potency score (higher = more potent) did it give?
Answer: Its sensor-assay potency score (higher = more potent) is -1.01.

Question: For TAATTTTCCATTCCAAGTCTTC, which sensor-assay potency score (higher = more potent) is on record?
Answer: Its sensor-assay potency score (higher = more potent) is -0.557.

Question: TTACATAATAGCCAACTCTAAT was tested. Which sensor-assay potency score (higher = more potent) did it give?
Answer: The sensor-assay potency score (higher = more potent) was -1.16.

Question: For TGAAATACAAACATATGCCTTC, which sensor-assay potency score (higher = more potent) is on record?
Answer: Its sensor-assay potency score (higher = more potent) is 0.343.

Target: ASNSD1
Assay: as above
Conditions: shRNA

Question: Which sensor-assay potency score (higher = more potent) does the source give for TAAATCTTGACTGAAATGCTCA here?
Answer: Its sensor-assay potency score (higher = more potent) is -0.203.

Question: With TAAGATTATATAGTAAGTCCTC as the sequence, how does the sensor-assay potency score (higher = more potent) read?
Answer: Its sensor-assay potency score (higher = more potent) is -0.501.

Question: TATTAGGACTGTCAGCAGCAGC was tested. Which sensor-assay potency score (higher = more potent) did it give?
Answer: The sensor-assay potency score (higher = more potent) was -1.12.

Question: For TTTCTTGACTGCTACACTCAGG, which sensor-assay potency score (higher = more potent) is on record?
Answer: Its sensor-assay potency score (higher = more potent) is -0.64.

Question: How did the sensor-assay potency score (higher = more potent) turn out when ATTCTCTTCAGCTTCAACCTTT was run?
Answer: Its sensor-assay potency score (higher = more potent) is 0.221.

Question: TTCTTCAATAATATTCTCCCTA was tested. Which sensor-assay potency score (higher = more potent) did it give?
Answer: The sensor-assay potency score (higher = more potent) was 0.32.

Question: TTCCATAGAAACACATTGCCTC was tested. Which sensor-assay potency score (higher = more potent) did it give?
Answer: The sensor-assay potency score (higher = more potent) was 0.13.

Question: With TAACTCTGTCATCACGACCAAG as the sequence, how does the sensor-assay potency score (higher = more potent) read?
Answer: Its sensor-assay potency score (higher = more potent) is -0.98.

Question: TTTTTCACCAATTCCTCGGGGT was tested. Which sensor-assay potency score (higher = more potent) did it give?
Answer: The sensor-assay potency score (higher = more potent) was 0.495.

Question: TTCTAGAAGAAATTCGACCCAG was tested. Which sensor-assay potency score (higher = more potent) did it give?
Answer: The sensor-assay potency score (higher = more potent) was -0.284.
